In all, about 1,300 compounds went through this assay and fewer than 10 were called active. The rule behind the calls is not given here. A selection follows.
Each compound was assayed on metallo-beta-lactamase IMP-1 (Pseudomonas aeruginosa) (assay: IMP-1 enzyme inhibition by VIM-2 hits – biochemical, epi-absorbance readout, triplicate, selectivity assay for selective VIM-2 inhibitor project, confirmation (AID 1856;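 note: 0% = enzyme with vehicle and 100% = vehicle without enzyme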)). Conditions: purified IMP-1, nitrocefin hydrolysis, epi-absorbance fluorescence; at 5.6 µM; hits give high values.

inhibition, inactive:
C=CCn1c(-c2ccccc2OCC)n[nH]c1=S -2.2%
Cc1cc(NCc2ccco2)n2c(nc3ccccc32)c1C#N -3.37%
O=C(COc1cc2oc(=O)c3c(c2cc1Cl)CCC3)NCCCN1CCOCC1 -1.87%
CCN(CC)c1ccc2cc(C(N)=O)/c(=N\NC(=O)c3ccncc3)oc2c1 -2.41%
Cc1cccn2c(=O)c(C=O)c(Nc3ccc(S(N)(=O)=O)cc3)nc12 -3.66%
COc1nc(N=C(N)N)nc2c(C)cccc12 -3.85%
COc1cc(NC(=O)C2=C(C)OCCS2)c(Cl)cc1C(=O)NCCN1CCN(C)CC1 -2.62%
CCN1CCN(CCNC(=O)c2ccc3c(c2)NC(=O)/C(=C\c2ccc(OC)c(OC)c2)S3)CC1 -3.87%
Cn1c(-c2sccc2OCc2cccc(C(F)(F)F)c2)n[nH]c1=S -2.3%
CCOC(=O)N1CCN(C(=O)C2CCN(c3ncnc4c3sc3cccc(F)c34)CC2)CC1 -2.28%
Cc1cc(-c2ccc(/C=N/n3cnnc3)o2)c([N+](=O)[O-])cc1C -2.82%
CNC(=O)c1ccsc1NC(=O)c1ccc(S(=O)(=O)N2CCOCC2)cc1 -2.75%
Cc1cc(C)c2nc3nc(C)cc(C)c3c(N)c2c1 -3.37%
COc1ccc(-c2nn3c(-c4ccccc4)nnc3s2)cc1OC -2.66%
CCc1cc(=O)oc2cc(C)cc(OCC(=O)N3CCC[C@@H]3C(=O)O)c12 -3.22%
NC(=O)C1CCN(C(=O)COc2ccc3c4c(c(=O)oc3c2)CCC4)CC1 -2.5%
COc1cc(/C=N/Nc2nn3cnnc3c3ccccc23)cc(OC)c1OC -2.07%
Cc1cc([N+](=O)[O-])c(-c2ccc(/C=N/n3cnnc3)o2)cc1Cl -2.7%
COc1ccc(Nc2cc(C)nc(-n3nc(C)cc3C)n2)cc1 -4.36%
COc1cc(-c2nn3c(-c4cccc(C)c4)nnc3s2)cc(OC)c1OC -3.37%
CCN1CCCC1CNC(=O)c1cc2c(=O)n(C)c3ccccc3c2n1C (stereo not given) -1.43%
COC(=O)c1c(NC(=O)c2ccc(S(=O)(=O)N3CCOCC3)cc2)sc2c1CCN(C(C)C)C2 -3.07%
Cc1nc2ccccc2c2oc(C(=O)NCCCN3CCC(C)CC3)cc12 -2.57%
O=C(NCCCN1CCOCC1)c1cnn2c(-c3ccccc3)cc(-c3ccccc3)nc12 -1.31%
CCOc1cc(/C=C2\SC(N3CCCC(C)C3)=NC2=O)ccc1O (stereo not given) -1.58%
